From the supplement of paper PMC9023506
Counter-ions that a name gives are not always drawn.

System: Danio rerio larvae (5 dpf)
Experiment: excitability to 1-s acoustic pulses, difference vs DMSO (percentage points (treated minus DMSO)); higher = more of the behaviour than the DMSO vehicle control
Conditions: 10 µM; exposure time: 3 h pre-incubation + 3 h imaging
Method: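 5-dpf wild-type zebrafish larvae were imaged in 96-well plates. They were treated with 190 Tocris FDA-approved drugs at 10 µM (1 µl/ml DMSO) for 3 h before and 3 h during imaging at 28.5 °C, 48 larvae per drug. Automated image analysis gave % time moving and optomotor responses. Values are drug group mean minus DMSO vehicle mean (n=844), in percentage points, for 10 behaviours.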

Compared with `CCN(C)C(=O)Oc1cccc([C@H](C)N(C)C)c1` [Rivastigmine tartrate], `COc1ccc(C(CN(C)C)C2(O)CCCCC2)cc1` (configuration not stated) [Venlafaxine hydrochloride] is higher in “excitability to 1-s acoustic pulses” value: 2.04 for the first, 8.33 for the second.

Compared with `CC[C@@H](C(N)=O)N1CCCC1=O` [Levetiracetam], `COc1cc2c(cc1OC)C1CC(=O)C(CC(C)C)CN1CC2` (configuration not stated) [Tetrabenazine] is higher in “excitability to 1-s acoustic pulses” value: 1.84 for the first, 21.7 for the second.

Compared with `CN1C[C@H](C(=O)N[C@]2(C)O[C@@]3(O)[C@@H]4CCCN4C(=O)[C@H](Cc4ccccc4)N3C2=O)C[C@@H]2c3cccc4[nH]cc(c34)C[C@H]21` [Dihydroergotamine mesylate], `CC(C)C[C@H]1C(=O)N2CCC[C@H]2[C@]2(O)O[C@](NC(=O)[C@@H]3C=C4c5cccc6[nH]c(Br)c(c56)C[C@H]4N(C)C3)(C(C)C)C(=O)N12` [Bromocriptine mesylate] is higher in “excitability to 1-s acoustic pulses” value: 1.17 for the first, 17.6 for the second.

Going from `C=C1C[C@@H]2[C@H](CC[C@]3(C)C(=O)CC[C@@H]23)[C@@]2(C)C=CC(=O)C=C12` [Exemestane] to `C=CCN1C[C@H](C(=O)N(CCCN(C)C)C(=O)NCC)C[C@@H]2c3cccc4[nH]cc(c34)C[C@H]21` [Cabergoline], the “excitability to 1-s acoustic pulses” value falls from 11.5 to 10.

Going from `CC(O)(CS(=O)(=O)c1ccc(F)cc1)C(=O)Nc1ccc(C#N)c(C(F)(F)F)c1` (configuration not stated) [Bicalutamide] to `O=c1[nH]c2ccccc2n1C1CCN(CCCC(c2ccc(F)cc2)c2ccc(F)cc2)CC1` [Pimozide], the “excitability to 1-s acoustic pulses” value falls from 3.69 to -3.54.

Going from `N[C@@H]1C[C@H]1c1ccccc1` [Tranylcypromine hydrochloride] to `Cc1cccc([C@H](C)c2c[nH]cn2)c1C` [Dexmedetomidine hydrochloride], the “excitability to 1-s acoustic pulses” value rises from 0.887 to 8.78.
